Results filed as inconclusive are left out. A call without a number means that no potency is given here. Activity calls are given as the source filed them. Calls follow the shape of the dose curve; as a rule, active = well fitted cell-killing curve with a large enough effect in the repeat runs; inconclusive = weak or mixed curves, or effect the other way; inactive = flat fitted curve, though single readings scatter.
Assay: qHTS assay to identify small molecule antagonists of the retinoid acid receptor (RAR) signaling pathway - cell viability counter screen (AID 1159551); also: nearly all actives have a fitted effect of over 35% in size
Conditions: C3RL4 cells viability, ATP luminescence (CellTiter-Glo), 6 h; series mostly up to 92.4 µM
Description: U.S. Tox21 Program National Center for Advancing Translational Sciences [NCATS] NIH Chemical Genomics Center [NCGC] U.S. Environmental Protection Agency [EPA] National Institutes of Environmental Health Sciences [NIEHS] National Toxicology Program [NTP] U.S. Food and Drug Administration [FDA] Tox21 Assay Overview: All-trans Retinoic acid (atRA) is the potent natural metabolite of retinol and plays an important role in normal embryonic development and maintenance of cellular phenotype in adult animals. atRA is the activating ligand for the retinoic acid receptors (RARs) which form heterodimers with retinoid X receptors (RXRs) on the retinoic acid response element (RARE). Through activation of the RAR/RXRs nuclear receptors, atRA regulates the transcription of a large number of protein-coding genes and regulatory RNAs. Intracellular levels of atRA are controlled by the retinol signaling pathway (RSP) that regulates the biosynthesis and catabolism of atRA to maintain physiological levels. Chemicals that interfere with the RSP can cause abnormal intracellular levels of atRA and therefore are potential developmental toxicants. To assess compounds for the potential adverse effect on embryonic development through interfering with retinol signaling, a cell-based RARE luciferase reporter gene assay was used. C3RL4 cell line (OARSA/CFSAN/FDA, Laurel, MD) was used to screen Tox21 10K compound library for identifying inhibitors of the RSP. Also cytotoxicity was assessed by determining the viability of cells based on the quantitation of ATP.
Tox21 Assay Protocol Summary: C3RL4 cells were seeded at 1,000/well in 4 uL of assay medium into white solid 1,536-well tissue culture plates (Greiner Bio-One North America Inc. Monroe, NC) using a Multidrop Combi (Thermo Scientific, Waltham, MA) dispenser. After incubation at 37 C and 5% CO2 for an overnight, 23 nL of compounds dissolved in DMSO, positive control or DMSO only were transferred by a Pintool station (Kalypsys, San Diego, CA). One ul of 1 uM (final concentration) of Retinol was added right after the compound addition by using a Flying Reagent Dispenser (FRD) (Aurora Discovery, San Diego, CA). After 6 hr incubation at 37 C and 5% CO2, 5 uL of CellTiter-Glo reagent (Promega Corporation, Madison, WI) was added to each assay plate using an FRD. Luminescence was quantified on a ViewLux plate reader (PerkinElmer, Waltham, MA) after 30 min incubation at room temperature.
Potency is read from the fitted curve at half-maximal effect.

Row | SMILES | Potency
1 | c1cc(C(c2ccc(OCC3CO3)cc2)c2ccc(OCC3CO3)cc2)ccc1OCC1CO1 (stereo not given) | inactive
2 | C[n+]1cc2c3c(ccc2c2ccc4cc5c(cc4c21)OCO5)OCO3 | 3.66 µM (active)
3 | CCC(Cl)C(Cl)C(Cl)CC(Cl)C(Cl)C(C)Cl (stereo not given) | inactive
4 | COc1cccc(N)c1 | inactive
5 | O=[N+]([O-])c1cc(Cl)c(Cl)c(Cl)c1Cl | inactive
6 | CCN(CC)CCCC(C)Nc1c2ccc(Cl)cc2nc2ccc(OC)cc12 (stereo not given) | inactive
7 | O=C(Nc1ccc(Oc2ccc(Cl)cc2)c(Cl)c1)c1cc(I)cc(I)c1O | inactive
8 | CCCCCCC[N+](CC)(CC)CCCCc1ccc(Cl)cc1 | inactive
9 | CCc1cc(SCc2sc(-c3ccc(C(F)(F)F)cc3)nc2CN2CCN(c3ccc(OC)cc3)CC2)ccc1OCC(=O)O | inactive
10 | ON=C1CCCC1 | inactive
11 | COc1ccc(-c2ccc3cc(C(=O)O)ccc3c2)cc1C12CC3CC(CC(C3)C1)C2 | inactive
12 | CCCCC(CC)COP(=O)(O)OCC(CC)CCCC (stereo not given) | inactive
13 | CSc1ccc(/C=C2/C(C)=C(CC(=O)O)c3cc(F)ccc32)cc1 | inactive
14 | CCOC(=O)c1nc(C(Cl)(Cl)Cl)n(-c2ccc(Cl)cc2Cl)n1 | inactive
15 | C[C@]12CCC(=O)C=C1CC[C@@H]1[C@@H]2[C@@H](O)C[C@@]2(C)[C@H]1CC[C@]2(O)C(=O)COC(=O)CCC(=O)O | inactive
16 | CN1CCC(Nc2ncc3ncnc(Nc4ccc(F)c(Cl)c4)c3n2)CC1 | inactive
17 | CSc1cnc(C)cn1 | inactive
18 | COc1cc(-c2ccc(N=C=O)c(OC)c2)ccc1N=C=O | inactive
19 | CC1=NC(C)OC1C (stereo not given) | inactive
20 | CCOC(=O)O[C@]1(C(=O)OCCl)CC[C@H]2[C@@H]3CCC4=CC(=O)C=C[C@]4(C)[C@H]3[C@@H](O)C[C@@]21C | inactive

Row | SMILES | Potency
21 | Cc1cc(O)c(C(C)(C)C)cc1C(C)(C)C | 43.3 µM (active)
22 | NNc1nc(-c2ccc([N+](=O)[O-])cc2)cs1 | 43.3 µM (active)
23 | CCCCCCCCCCn1cc[n+](CCCCCCCCCC)c1C | 61.2 µM (active)
24 | CCCCCCCCCCC=O | inactive
25 | Cc1cc2c(cc1C(F)(F)F)N(C(=O)Nc1ccc(Oc3cccnc3C)nc1)CC2 | inactive
26 | Clc1ccc2cc3ccccc3cc2c1 | inactive
27 | CCOC(=O)O[C@H](C)OC(=O)c1ccc2c(c1)cc(C(=O)NC1CCN(C(C)C)CC1)n2Cc1cc(-c2ccc(Cl)s2)on1 | 28.6 µM (active)
28 | O=C1Cc2cc(CCN3CCN(c4nsc5ccccc45)CC3)c(Cl)cc2N1 | inactive
29 | CCN(Cc1cccnc1)C(=O)c1cccc(Cl)c1[C@]1(C)C(=O)N(Cc2ccc(OC)cc2OC)c2ccc(Cl)cc21 | inactive
30 | N#CC1(c2ccc(F)cc2)CCC(=O)CC1 | inactive
31 | Oc1ccc2c(c1)-c1ccccc1C2 | inactive
32 | O=C1C=CC(=O)N1 | 31.4 µM (active)
33 | O=C(O)c1c(Cl)cccc1Cl | inactive
34 | CCN(C(=O)N(CC)c1ccccc1)c1ccccc1 | inactive
35 | CCCCC(CC)COC(=O)c1ccccc1C(=O)O (stereo not given) | inactive
36 | CN(C)[C@@H]1C(=O)C(C(N)=O)=C(O)[C@@]2(O)C(=O)C3=C(O)c4c(O)ccc(Cl)c4[C@@H](O)[C@H]3C[C@@H]12 | inactive
37 | COCCCC/C(=N\OCCN)c1ccc(C(F)(F)F)cc1 | inactive
38 | Oc1cc2ccccc2c2ccccc12 | 27.3 µM (active)
39 | C[n+]1ccn(Cc2ccccc2)c1 | inactive
40 | COC(=O)c1cc(Cl)ccc1OC | inactive

— PubChem BioAssay (Tox21)
